DAX1 inh-1 – inhibitors of human orphan nuclear receptor DAX1 (NR0B1). P51843. 0.99% of 340,000 active. HEK293 Gal4-DAX1 luciferase reporter, luminescence. inhibition, % at 6.75 µM;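 active = inhibition above the mean over all tested compounds plus 3 SD, cut at about 4.2% in these data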;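 note: 0% = DAX1-transfected cells with DMSO and 100% = empty-vector control cells with DMSO; inhibition shows as a rise in luminescence from relieved DAX1 repression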
DAX1 inh-2 – DAX1 (NR0B1) inhibition, primary screen; HEK293T StAR-luciferase reporter, SF-1/DAX-1 repression relief; inhibition, % at 6.8 µM; 1.1% of 370,000 active;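 active = inhibition above the mean over all tested compounds plus 3 SD, cut at about 3.6% in these data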;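 note: 0% = DAX-1 cells with DMSO and 100% = cells lacking DAX-1 with DMSO; higher inhibition means more luminescence from relief of DAX-1 repression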
hcDAF12 agonist – activators of H. contortus DAF-12 nuclear receptor; HEK293 hcDAF-12 lit1-tk-luc reporter, luminescence; 0% DMSO, 100% Δ7-dafachronic acid; activation, % at 6.8 µM; 1.4% of 370,000 active; AID 652067;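 active = activation above the mean of all tested compounds plus 3 SD, cut at about 5.5% in these data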;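 note: 100% = response to 3 µM Δ7-dafachronic acid high control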
ssDAF-12 act – activators of S. stercoralis DAF-12 nuclear receptor; HEK293 ssDAF-12/GRIP1 lit1-tk-luc reporter, luminescence; % of 3 µM dafachronic acid response; activation, % at 6.8 µM; 1% of 370,000 active; AID 652126;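 active = activation above the mean over all tested compounds plus 3 SD, cut at about 0.9% in these data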;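 note: 0% = DMSO-only wells and 100% = 3 µM delta7-dafachronic acid wells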
hgDAF12 agonist – agonists of H. glycines DAF-12 nuclear receptor; 1.8% of 370,000 active; HEK293 GAL4-hgDAF12 UAS-luciferase reporter, agonist luminescence; normalized to butyrate control; activation, % at 6.8 µM;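 active = activation above a cutoff set at the mean of all screened compounds plus 3 SD, cut at about 10% in these data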;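 note: 0% = DMSO wells and 100% = sodium butyrate wells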
LXR ag – counter-screen for hcDAF-12 agonists: agonists of human LXR-beta. activation, % at 6.8 µM. 3,400 tested, under 10 active. shares compounds with hcDAF12 agonist. AID 743027. HEK293 Gal4-LXR tk-luc reporter, luminescence, 24 h; normalized: DMSO 0%, positive control 100%;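 active = mean percent activation of the reporter above a cutoff set as the average over tested compounds plus their standard deviation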
Target sequence (P55055 whole entry, looked up, the tested form may be a part): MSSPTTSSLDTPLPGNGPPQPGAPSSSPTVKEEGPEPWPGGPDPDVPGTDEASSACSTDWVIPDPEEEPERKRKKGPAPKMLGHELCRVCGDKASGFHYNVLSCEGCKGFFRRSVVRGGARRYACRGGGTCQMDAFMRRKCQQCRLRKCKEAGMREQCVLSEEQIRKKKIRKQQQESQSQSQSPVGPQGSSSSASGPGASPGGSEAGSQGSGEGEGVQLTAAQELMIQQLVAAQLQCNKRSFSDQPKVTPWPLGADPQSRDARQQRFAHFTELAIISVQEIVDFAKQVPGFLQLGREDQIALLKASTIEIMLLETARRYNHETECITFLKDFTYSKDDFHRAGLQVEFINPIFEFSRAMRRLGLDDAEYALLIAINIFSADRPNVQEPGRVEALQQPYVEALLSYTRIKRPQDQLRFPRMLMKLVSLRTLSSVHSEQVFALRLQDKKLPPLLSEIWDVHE
hcDAF12 conf – confirmation of H. contortus DAF-12 agonists. shares compounds with hcDAF12 agonist. HEK293 hcDAF-12 lit1-tk-luc reporter, luminescence; % of Δ7-dafachronic acid response. activation, % at 6.8 µM. 61% of 3,400 active. AID 743032;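 active = mean activation across triplicate tests above the threshold derived from the earlier primary screen, cut at about 5.5% in these data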;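 note: 0% = DMSO only wells and 100% = 3 µM Δ7-dafachronic acid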
Starred values were filed as active, the others as inactive; x = not tested or not shown. Only some compounds are listed: those with a hit (about 4.1% of all), similar ones and a draw of the others.

SMILES | DAX1 inh-1 | DAX1 inh-2 | hcDAF12 agonist | ssDAF-12 act | hgDAF12 agonist | LXR ag | hcDAF12 conf
COc1ccc2oc(C(=O)OCC(=O)NCCc3ccccc3)c(C)c2c1 | 0.4 | -0.2 | 0.5 | -0.7 | 2.9 | x | x
CCc1c(C)nc(SCC(=O)c2cccs2)c(C#N)c1C | 2.5 | 2.0 | 8.2* | 0.8 | 5.7 | 1.0 | 8.7*
O=C(Nc1ccc2ccccc2c1)NC1CCCCN(Cc2ccc(Cl)cc2)C1=O (stereo unspecified) | x | -1.0 | 9.2* | 2.9* | 6.1 | -0.2 | 0.0
CCn1cc(Cl)c(C(=O)N2N=C3/C(=C/c4cccs4)CCCC3C2c2cccs2)n1 (stereo unspecified) | -0.5 | -0.6 | 6.6* | -0.7 | 2.0 | -0.1 | 4.7
CCOc1ccc(-n2c(SCC(=O)Nc3cccc4ccccc34)nnc2-c2cccs2)cc1 | x | -2.9 | -0.3 | -1.1 | 2.3 | x | x
COC(=O)CSc1nc2nc(-c3cccs3)cc(C(F)(F)F)c2c(=O)[nH]1 | 0.0 | -0.1 | 0.6 | -0.9 | -0.2 | x | x
Cc1csc(NC(=O)c2cc3c(s2)CCCC3)n1 | -2.2 | 1.8 | 11.1* | 0.2 | 12.0* | 1.4 | 7.0*
O=C(Nc1cccc(F)c1)Nc1ccccn1 | 3.3 | 1.1 | 8.7* | -0.6 | 8.3 | 0.6 | 1.3
C=CCOn1c(=O)c(-c2cc3ccccc3o2)[n+]([O-])c2ccccc21 | 1.6 | 2.4 | 11.1* | 1.8* | 12.0* | 0.4 | 5.5
Cc1[nH]c2ccccc2c1-c1csc(NC(=O)CN2CCOCC2)n1 | 0.1 | 0.3 | -0.8 | -1.7 | -6.7 | x | x
NC(=O)c1ccc(OCC(F)(F)F)nc1 | -0.7 | 0.9 | 0.0 | -1.1 | -0.3 | x | x
O=C(Nc1ccc2c(c1)OCO2)Nc1cnccn1 | 1.8 | 0.2 | 0.1 | -1.4 | 5.7 | x | x
COc1ccc(-n2ncc3c(NCc4ccco4)ncnc32)cc1 | 4.0 | 2.1 | 1.8 | -0.7 | 5.2 | x | x
CCCCn1c(O)c2n(c1=O)Cc1ccccc1N=C2c1ccc(C)cc1 | x | 0.7 | 7.3* | 0.1 | 0.3 | -0.1 | 3.5
Clc1ccc(-n2c(SCc3cccc4ccccc34)nnc2-c2ccccn2)cc1 | x | -2.1 | -4.2 | -1.8 | 1.6 | x | x
CCc1ccc(C(=O)Cn2ccsc2=N)cc1 | 3.1 | 2.5 | 18.9* | 2.1* | 20.1* | 1.6 | 12.2*
COc1ccccc1/C=N\NC(=O)c1cccc(S(=O)(=O)N(C)C)c1 | x | 0.3 | -0.9 | -1.6 | 0.5 | x | x
O=C(CSc1ccccc1)N1CCC(Oc2cccnc2)CC1 | x | 0.5 | -0.9 | -0.6 | 8.9 | x | x
CC1CCC(NC(=O)c2ccc(CNc3c(NC4CCCCC4)c(=O)c3=O)cc2)CC1 (stereo unspecified) | 0.0 | 0.8 | -0.3 | 0.2 | 5.1 | x | x
O=C(CSCc1ccccc1)N=Nc1c(O)[nH]c2ccccc12 | -0.8 | 0.7 | 1.9 | 0.0 | 5.7 | x | x
Cc1cc2nn(-c3ccccc3)nc2cc1NC(=O)c1cccs1 | 0.8 | 0.0 | 1.0 | -1.3 | 4.5 | x | x
Cc1c(Cc2ccccc2)c(=O)oc2c(C)c(OCC(=O)NCC3CCC(C(=O)O)CC3)ccc12 (stereo unspecified) | 1.8 | 0.6 | 7.3* | 0.8 | 2.0 | -0.4 | 0.0
O=C(NCCc1c[nH]c2ccccc12)OCc1cn(Cc2cccc(Cl)c2)nn1 | x | 0.5 | 6.6* | -1.2 | 6.6 | -0.4 | -0.8
COc1ccccc1C(=O)N1CCN(C(=O)[C@H](CCc2ccccc2)NC(=O)[C@H]2O[C@@H](n3cnc4c(N)ncnc43)[C@H](O)[C@@H]2O)CC1 | x | 0.6 | 1.2 | -1.6 | -0.2 | x | x
